# Measured values reported in the supplement of paper PMC6555819.
# Tested on: VDR:RXRa (NR concentration 270 nM, RXRa partner concentration 90 nM)
# Assay: PBM binding z-score (relative to random genomic background probes); higher = stronger binding; sequences stand for … in GC…GCGATTGACAGCGTAGAATGAAGG
# Procedure: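 Protein-binding microarray (Agilent 4x180K custom design, double-stranded 60-nt probes: 5' GC cap, 34-nt variable region, 24-nt constant primer region; full probe sequence given). Purified or IVT nuclear receptor:RXRα heterodimers (3:1 NR:RXRα, mostly 270:90 nM) or homodimers were incubated for 1 h in PBS with 2% milk and no ligand, then detected with Alexa488 antibodies. Fluorescence from o1-orientation probes (~5 replicates averaged) was converted to z-scores against 500 random hg19 background probes. Variable regions are seed direct-repeat (DR0–DR5) sites, all their single-nucleotide variants and half-site ablations.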
row,Sequence,PBM binding z-score
1,GCTGCTAGGTCAGGCTGGTCAGCTAACGGGTACG,0.677
2,CGAACTAGGTCATTGACAGTACAGTGAATAGTAA,2.57
3,AGTCAAACTTCACTAGGTAACGTAAGATTCAGCT,-0.0334
4,CGTCCAAGGTCAGCACGTCAGTGAAAGCGACGTG,2.46
5,GCAGACCGGTGAAACGCAGGTAACTCAGGGTGGC,-0.857
6,TCAGACAGGTGATGGTAACTCAGGTACGCAGTCG,0.615
7,TATCCTAGGTCATGGGCCAGTATACCACGCGAAC,2.75
8,ATCTCTAGGTAAGATTCAGTTCAGTGAAGAACGC,0.961
9,CCTTACGGGGCACGAGGTTATAGCACGACGAGCG,0.986
10,TCATATGGGTAAAGGTGAAAGTCGAACGATATGA,0.608
11,ACTATTAGTTGACTTAGGGCAAACGATACGACGC,0.55
12,TCGAGTAGGTTACTAATGGGGCATTCAGCTTTCT,0.0839
13,AGAACGAGGGCAATCAGTTGATAGCACGGGTGGC,2.58
14,TTACCAAGGTGAGCTGAGGTCTTTGATCCAACTC,0.497
15,TGTCAAAGTTCCAAGGTAACGTAAGTATCCACAC,0.281
16,ATATGTAGGTTATCGAGTCATTCAGTTTGCGCAT,1.72
17,CAAACTTGGTCACGAAAGGTCAAAGTCGAATGAC,5.37
18,CTCGAAAGGTAGTGCTCAGGTGAGTATACCAAAC,-0.361
19,TCGAGTAAGTTACCAATGGGGCATTCAGCTTTCT,0.0279
20,GCGACTGGGGCACAGCAGGTTACCATAAGGTTGG,-0.208

row,Sequence,PBM binding z-score
1,AGAATGAGGTTATACGTAGATCAAGGAAGAAAGT,1.33
2,TCTATTAGCTGAAGGGCAACCGACGAGTCCGTTT,0.475
3,CTCGAAAGGTCGTGCTCAGGTGAGTATCCCAAAC,3.03
4,GCTGCTAGGTCGGGTTGGTCAGCTAACGGGTACG,-0.0515
5,ATATGTAGGTTAGCTGGGGTCATGCAGACTAGGC,5.85
6,TCTGCTAGGTCAGTTAGTCAGCTAACGAGCTGCC,-0.204
7,CGTCCAAGGTCATAGGAGGTCAGTCAAGACAGAT,6.72
8,TCTACCAGGCCAGAGGGTCACTCAAGAGGTACGG,2.1
9,GCTCGGAGGACAAGGTCAGCGCTTTGTCCGTAGA,1.88
10,GCTTACGGGACAAAGGTTATAGCATGAATAGAAT,1.24
11,ATCTCTAGGTAAAACTCAGTTCAGTGAAGAACGC,1.5
12,GATACAGGGTTAAGGCCAGAGTACGCGTATTGAT,1.05
13,ATATGTAGGTTACATCCGGGTCATGCAGGCTATG,3.8
14,AATACAGGGTCACCGTAGGCCAGAGTACGCACAG,5.2
15,GTACCAACGTGAATAGGTCGTTGATGAGTAGGCG,-0.204
16,ACTATTAGTTGGGACGAGGGCAACCGATAGGTTG,0.564
17,GCTACTTGGTCAGTAAAAGGTCACACACCGGTCG,4.16
18,ATCTCTAGGTTACCAAGTTCAGTGAATGCCGAAC,5.85
19,CCTACTGGGACATTCAGAGGTCATTGATCATATG,4.18
20,TCATATAGGTAAAAGGTGAAAGCCGGTGTGGTAA,1.62
